Laboratory results as given in the supplement of paper PMC6555819.

What was measured:
Assay in all cases: PBM binding z-score (relative to random genomic background probes); higher = stronger binding; sequences stand for … in GC…GCGATTGACAGCGTAGAATGAAGG
[1] = system: FXR:RXRa (NR concentration 270 nM, RXRa partner concentration 90 nM)
Method in brief: (§1)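 Scanned fluorescence from custom Agilent 4×180K protein-binding microarrays was regression-normalized. Binding z-scores use random background probes as reference. Ligand-free nuclear receptor dimers were incubated on the arrays for 1 h and detected with antibodies against each partner (one per run).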

[2] = system: LXRa:RXRa (NR concentration 270 nM, RXRa partner concentration 90 nM)
Method in brief: as §1

[3] = system: LXRa homodimer (NR concentration 270 nM)
Method in brief: as §1

[4] = system: LXRb:RXRa (NR concentration 270 nM, RXRa partner concentration 90 nM)
Method in brief: as §1

[5] = system: LXRb homodimer (NR concentration 270 nM)
Method in brief: as §1

[6] = system: PPARa:RXRa (NR concentration 270 nM, RXRa partner concentration 90 nM)
Method in brief: as §1

[7] = system: PPARg:RXRa (NR concentration 180 nM, RXRa partner concentration 90 nM)
Method in brief: as §1

[8] = system: PPARg:RXRa 270nM:90nM, anti-RXR (NR concentration 270 nM, RXRa partner concentration 90 nM)
Method in brief: as §1

[9] = system: PPARg:RXRa 30nM:10nM, anti-RXR (NR concentration 30 nM, RXRa partner concentration 10 nM)
Method in brief: as §1

[10] = system: PPARg:RXRa 90nM:30nM, anti-RXR (NR concentration 90 nM, RXRa partner concentration 30 nM)
Method in brief: as §1

| Sequence | PBM binding z-score [1] | PBM binding z-score [2] | PBM binding z-score [3] | PBM binding z-score [4] | PBM binding z-score [5] | PBM binding z-score [6] | PBM binding z-score [7] | PBM binding z-score [8] | PBM binding z-score [9] | PBM binding z-score [10] |
| --- | --- | --- | --- | --- | --- | --- | --- | --- | --- | --- |
| CTCGAAAGGTCGGTTGAGGTGAGTATTCGGATAA | 2.94 | 1.75 | -0.326 | 1.32 | -0.125 | 2.56 | -0.124 | 1.15 | 0.0232 | 0.23 |
| GGAACGAGGGCAAGTTGATAGGAGAGTTTGATGG | 0.63 | 0.287 | -0.48 | 0.289 | -0.332 | 1.81 | 1.05 | 0.946 | 0.0757 | 0.63 |
| GCATATAGGTAATACAAGGTGAAAGTGCGATTGT | 1.29 | 2.52 | 0.475 | 0.725 | -0.0302 | 2.26 | 1.96 | 2.57 | 1.04 | 2 |
| TCTATTAGTTGAAGGGCAGCCGACGAGTCCGTTT | 0.906 | 0.864 | 0.0935 | 0.623 | 0.323 | 0.856 | -0.213 | 1.78 | 3.64 | 2.81 |
| ATACTAAGGTGATCGTGAGGTCGTTGATACTAAC | 2.4 | 2 | 0.85 | 1.55 | 0.314 | 2.07 | 0.615 | 0.774 | 0.762 | 0.566 |
| GCAGACAGGTGACACGCAGGTAACTCAGGGTGGC | -0.0725 | -0.255 | -0.585 | -0.69 | -1.06 | 0.614 | 0.69 | -0.241 | -0.412 | -0.395 |
| AGAATGAGGTTATACGTAGATAAGGGAAGAAAGT | 2.05 | 1.86 | -0.00161 | 1.56 | 0.00672 | 3.3 | 2.47 | 2.07 | 1.02 | 1.67 |
| CAAACTAGGTCAAGAGGTCAAAGCCCGCTTCCCG | 7.07 | 6.28 | 5.68 | 5.4 | 1.5 | 6.76 | 10.1 | 8.55 | 7.71 | 8.87 |
| TCTTGTAGATGAAGCAGGTTAAGAAAGCCTGAGT | 0.563 | -0.122 | -0.489 | 0.276 | -0.649 | 0.511 | -0.527 | 0.925 | 2.72 | 1.69 |
| TCTGCTAGGTCAGTTGGTCAGCGAACGAGCTGCC | 1.05 | 0.587 | -0.495 | 0.166 | 0.433 | 1.57 | 0.47 | 1.87 | 1.06 | 1.38 |
| TCAGACAGGTGAAGGAAACTCAGGTACGCAGTCG | 0.911 | 1.04 | 0.00488 | 0.561 | 0.0545 | 1.05 | 0.717 | 2.37 | 4.29 | 3.32 |
| GCTAGCAGCCCATTTGGGTCACTCAATGACGGGC | -0.281 | -0.586 | -0.832 | -0.285 | -0.892 | 0.853 | 0.291 | 0.0178 | -0.724 | -0.506 |
| TAGCCTAGGACAGATCGGGCCAGTATACGCTATA | -1.33 | -1.15 | -0.706 | -1.34 | -0.794 | -1.96 | 0.367 | -0.842 | -0.355 | -0.623 |
| GCATAGAGGTAATACAAGGTGAAAGTCCGATTGT | 1.25 | 3.39 | -0.00697 | 1.1 | -0.79 | 1.51 | 0.691 | 0.857 | 0.448 | 0.729 |
| TAGACTAGGTCAGATCGGGCCAGTATACGCTATA | 1.54 | 0.872 | -0.254 | 0.626 | 0.289 | 2.47 | 3.05 | 2.82 | 1.07 | 2.03 |
| CCTTACGGGTCAAGGTTATAACACGGGTGGTACG | 5.53 | 3.71 | 0.233 | 3.44 | 0.254 | 5.22 | 4.63 | 4.8 | 2.22 | 3.94 |
| ATCGAAAGGTCGAGGTGGGTATAGAGAAAGGGAA | 4.46 | 3.55 | 0.722 | 3.12 | 0.942 | 4.74 | 2.59 | 3.11 | 1.17 | 1.97 |
| CCTGCTAGATCATGGTCAGCTAATCTACAGTATG | -0.747 | -0.678 | -0.68 | -0.476 | -0.922 | -0.672 | 0.0409 | -0.513 | -0.306 | -0.269 |
| CTCGAAAGGTCGTGCTCAGGTGAGTCTACCAAAC | 4.93 | 3.85 | 0.251 | 3 | 0.082 | 4.65 | 2.04 | 3.85 | 0.42 | 2.48 |
| CCGACTGGGGCAAAGGTTACCATACTCAGTACGA | 1.57 | 1.66 | 0.0551 | 2.1 | -0.895 | 5.49 | 11.2 | 9.84 | 8.71 | 11.5 |
| TCATATAGTTAAAGGTGAAAGTCGAACGATATGA | 0.692 | 1.27 | -0.183 | 1.25 | 0.00404 | 2.69 | 2.49 | 3.41 | 3.96 | 3.79 |
| AGTCAAAGTTCACTAGGTAACGTATGATTCAGCT | 4.96 | 4.91 | 2.85 | 3.16 | 1.09 | 4.64 | 7.19 | 6.52 | 3 | 5.54 |
| CGAACGAGGGCAGGAGTTGATAGCAAATGCCGAT | -0.327 | -0.217 | -0.463 | -0.569 | -1 | 0.441 | 1.17 | 1.46 | -0.21 | 1.07 |
| GATACAGGGTTAGCTAGAGGCCAGAGTATGGAAA | 0.0111 | 0.711 | -0.451 | 0.181 | -0.961 | 0.87 | 0.379 | 0.0848 | -0.37 | -0.205 |
